According to PubChem BioAssay (NCI):
“And” between values parts separate entries of the source, which are not always exact repeats. Identical values can stand only once. About 83,000 compounds went through this panel and 20% of them were active in at least one assay; those are over-represented in the sample as a whole.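 The endpoint reported here, percent growth, reads 100 for growth as untreated, 0 for no net growth and -100 for all cells dead.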 The source made the active and inactive calls. The calls were made as follows: active = growth percent below 10; inactive = the rest.

tested on: MDA-MB-468 breast; assay: NCI-60 one-dose screen, 48 h (100 = growth as untreated, 0 = no growth, -100 = all killed); settings: 10 µM unless noted

Row | Compound | growth
1 | C=CCOC(=O)C1=C(C)NC(=O)NC1c1c(Cl)n(C)c2ccccc12 (stereo not given) | 106% (inactive)
2 | O=C(CCc1nnc(-c2c(Cl)cccc2Cl)o1)c1nc2ccccc2[nH]1 | -2.19% (active)
3 | CC(C)[C@H](NC(=O)Cn1cc(C(=O)O)nn1)C(=O)O | 98.9% (inactive)
4 | CCOC(=O)CCC[P+](c1ccccc1)(c1ccccc1)c1ccccc1 | 6.56% (active)
5 | CCC(C)C1(C2CCCC2)NC(=O)NC1=O (stereo not given) | 115% (inactive) and 121% (inactive)
6 | COc1cc(-c2nc(-c3nc4ccc(Cl)cc4[nH]3)cc3c2[nH]c2ccccc23)cc(OC)c1OC | 44.1% (inactive)
7 | COc1ccc(/C=C/C(c2cc(OC)c(OC)c(OC)c2)n2ccnc2)cc1O (stereo not given) | 40.6% (inactive)
8 | CN1C(=O)N(C)C2C1NN=c1s/c(=C\c3ccc([N+](=O)[O-])cc3)c(=O)n12 (stereo not given) | 53.4% (inactive)
9 | Cc1c(-c2ccc(C3CCCCC3)cc2)nc2ccc(F)cc2c1C(=O)O | 74.4% (inactive)
10 | Clc1ccc2c(NCCN3CCN(c4ccnc(N5CCCC5)n4)CC3)ccnc2c1 | -4.71% (active)
11 | O=C(/C=C/c1ccc(Cl)c(Cl)c1)Nc1ncc(Cc2ccc(Cl)c(Cl)c2)s1 | 68.5% (inactive)
12 | NS(=O)(=O)Oc1ccc(NC(=O)C23CC4CC(CC(C4)C2)C3)cc1Cl | 103% (inactive)
13 | COc1ccc(-c2cc(-c3ccc(Cl)cc3)c(C#N)c(=O)n2Cc2ccc(C(=O)O)cc2)cc1 | 73.7% (inactive)
14 | O=C(N/N=C/c1ccc(O)cc1O)c1ccc(Nc2ccnc(C(F)(F)F)c2)cc1 | 29.5% (inactive)
15 | Cc1cnc(C(=O)Nc2nc3ccc(S(=O)(=O)Nc4ccc(C5(C(F)(F)F)CC5)cc4)cc3[nH]2)cn1 | -26.2% (active)
16 | FC(F)(F)c1cccc(Oc2ccc(Nc3ncnc4ccc(OCCCN5CCOCC5)cc34)cc2Cl)c1 | 5.72% (active)
17 | CCCCCCC/C(=N\N=C(N)N)c1ccc(O)cc1 | -79.7% (active)
18 | Cc1nn(-c2ccc([N+](=O)[O-])cc2)c2ncnc(NCCc3ccccc3)c12 | 111% (inactive)
19 | CC1(C)N=C(N)N=C(N)N1c1ccc(F)c(C(F)(F)F)c1 | 65.1% (inactive)
20 | Clc1ccc(-c2nc(-c3c[nH]c4ncccc34)cs2)cc1 | 80.2% [100 µM] (inactive)

Row | Compound | growth
21 | CCCCC/C=C/C/C=C/CCCCCCCC1=NC(C)(C)CN1C(C)C | -42.8% (active)
22 | COc1ccc(CCNC2=CC(=O)CCC2)cc1OC | 109% (inactive)
23 | CCOC(=O)C1CN(Cc2ccccc2)C(=O)C1=O (stereo not given) | 106% (inactive)
24 | Cc1ccc(NC(=S)/N=c2/n(-c3ccccc3)nc3n2CCN3C2=NCCN2)cc1 | 104% (inactive)
25 | COc1cc(-c2nn(-c3cccc(NC(=O)NCCNC(=O)c4ccccc4)c3)cc2-c2ccncc2)ccc1Cl | 12.1% (inactive)
26 | CC(=O)Nc1ccc2c(c1)Cc1c(F)c(F)c(F)c(F)c1-2 | 82.5% (inactive)
27 | COc1ccc2c3c(ccc2c1)C(=O)/C(=C\O)CC3 | 111% (inactive)
28 | O=C1/C(=C\c2cn(CC(O)CN3CCCCC3)c3ccccc23)c2ccccc2N1c1c(Cl)cccc1Cl (stereo not given) | -93.3% (active)
29 | COc1ccc(-c2coc3c(CO)c(O)ccc3c2=O)cc1 | 82.9% (inactive)
30 | Nc1nc(N)c2c(n1)NC(c1ccc(F)cc1)C1CCc3ccccc3C1=N2 (stereo not given) | 5.4% (active)
31 | COc1ccc(-c2nc(SCC(C)C)nc(N/N=C\c3ccc(F)cc3)c2C#N)cc1 | 102% (inactive)
32 | CCCCCCN1C(=O)/C(=c2\sc3n(c2=O)C2C(NN=3)N(CC)C(=O)N2CC)c2ccccc21 (stereo not given) | -10.2% (active)
33 | O=C(CC(CC(=O)c1ccccc1)c1ccccc1O)c1ccccc1 | 100% (inactive)
34 | COC(=O)C1(C)COP(=O)(Nc2ccc(OC)cc2)OC1 (stereo not given) | 106% (inactive)
35 | O=C(CN1C(=O)/C(=C/c2ccco2)SC1=S)NCCc1c[nH]c2ccc(F)cc12 | 105% (inactive)
36 | CCOc1ccc(-n2cc(-c3ccc(N(C)C)cc3)[n+]3c2CCCCC3)cc1 | -17.4% (active)
37 | COc1ccc(C(=O)c2no[n+]([O-])c2C(=O)c2ccc(OC)cc2)cc1 | -88.4% (active)
38 | COc1ccc(C(O)(CCC(C)C)C(CN2CCOCC2)c2ccc(Cl)cc2)cc1 (stereo not given) | 80.6% (inactive)
39 | c1ccc(-c2nn(-c3ccccc3)[n+](-c3cccc4ccccc34)n2)cc1 | -20.4% (active)
40 | O=C1C(Cl)C(c2ccccc2Cl)N1n1cnnc1 (stereo not given) | 106% (inactive)
